Screening data from PubChem BioAssay.
Sampled rows, rich in hits. Any-hit rate of the full collection: about 7.3%.
HCMV inh: inhibitors of human cytomegalovirus; activity change, negative = inhibition, % at 57.5 µM; AID 1259415; HFF cells, HCMV-luciferase reporter, 72 h; hits give low values; actives 4.5% (n = 410,000); in the data active = activity change below about -60%; inconclusive = no clear call, values can overlap the other calls; inactive = above about -39%
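HFF cells seeded 16 h at 37C, treated with compounds, infected with luciferase-reporter HCMV at MOI 1 PFU/cell; luciferase read at 72 h post infection, normalized to buffer-only and Salinomycin controls.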
HCV inhibitor: inhibitors of hepatitis C virus infection; Huh7.5.1 HCVcc-Cre infection, luciferase reporter, 44 h; actives 3.4% (n = 340,000); Potency, µM (doses to about 41.8 µM), for the others: at the highest dose activity change, negative = inhibition, usual class: inhibitors; AID 651820; active = well fitted inhibition curve with a large enough effect; inconclusive = small, poorly fitted or top-dose-only effect, or another doubt; inactive = no such curve, though single readings can be large or run the other way; note: potency is the fitted concentration of half-maximal effect
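Antiviral activity was scored by luciferase reporter output from cells infected with HCVcc-Cre (~0.5 moi) in presence of compound, 44 h infection period, cells seeded 1,000/well 4 h prior.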
VACV Venus inh: vaccinia inhibition (Venus reporter); actives 0.46% (n = 330,000); Potency, µM (titrated, usually from 36.5 µM), without a hit: at the top dose activity change, negative = inhibition, actives largely listed as inhibitors; Vaccinia virus Venus reporter expression, fluorescence; calls by dose curve; tested in A549 cells; note: potency is the fitted concentration of half-maximal effect; nearly all actives have a fitted effect of over 30% in size
Vaccinia mCherry: vaccinia inhibition (mCherry reporter). Vaccinia virus mCherry reporter infection, fluorescence. Potency, µM (top dose mostly 36.5 µM), inactives show at the highest dose activity change, negative = inhibition, usual class: inhibitors. actives 0.63% (n = 310,000). AID 720579; calls by dose curve; tested in A549 cells; note: potency is the fitted concentration of half-maximal effect; nearly all actives have a fitted effect of over 35% in size
FMDV inh: foot and mouth disease virus antiviral activity; FMDV antiviral cell-based qHTS; Potency, µM (top dose mostly 57.9 µM), for the others: top-dose activity change, negative = inhibition, hits mostly inhibitors; actives 1.2% (n = 410,000); AID 1159524; calls by dose curve; tested in HEK293T cells; note: read-out not given here; potency is the fitted concentration of half-maximal effect; nearly all actives have a fitted effect of over 45% in size
* = called active by the depositor; i = inactive; ? = inconclusive; nt = no result shown; ! = not active in a repeat; [ ] = remark or other dose. % is set by controls: 0 for no effect and ±100 for the full control effect.

SMILES	HCMV inh	HCV inhibitor	VACV Venus inh	Vaccinia mCherry	FMDV inh
Cc1ccc(C(CCNC(C)c2cccs2)c2ccco2)cc1 (stereo unspecified)	-60.9*	-7.4%	-12.8%	-22.1%	45.5%
CN(C)CC/C=C1\c2ccccc2Sc2ccc(Cl)cc21	-7.3	?	?	?	-22.6%
COc1ccc(Nc2cc(C)c3cc(NC(=O)COc4cccc(C)c4)ccc3n2)cc1	-39.2	nt	?	?	35.5µM*
Cc1cc(C)c(Cn2c3ccccc3c3cnn(CC(=O)NCc4ccccn4)c(=O)c32)c(C)c1	-62.5*!	?	-1.8%	-24.2%	?
CC12C(=O)N(c3nccs3)C(=O)C1(C)C1CCC2O1 (stereo unspecified)	5.5	-29.4%	?	?	-1.4%
CC(C)(C)c1ccc(Oc2ccc(NC(=O)c3ccccc3C(=O)O)cn2)cc1	-62.6*	?	nt	nt	?
Cc1ccc2c(c1)c(Sc1ccccc1)c(CC(=O)O)n2C	-15.0	-0.7%	-3.5%	-13.1%	-5.4%
CCc1ccc(C2CC(=O)c3c([nH]c(C(=O)OCCOc4ccccc4)c3C)C2)cc1 (stereo unspecified)	-73.5*	nt	-16.0%[7.34 µM]	i[7.34 µM]	?
O=C(CC1S/C(=N/N=C2CCCCCC2)NC1=O)Nc1ccccc1F (stereo unspecified)	33.4	7.9%	nt	nt	-16.5%
COc1cc(OC)cc(C(=O)NCCSC2CCCCC2)c1	10.1	3.16µM*	-7.6%	-13.3%	4.0%
Oc1c(I)cc(I)c2cccnc12	-100.3*	-7.1%[8.37 µM]	?	-25.9%	-21.6%
Cc1ccc(NC(=O)Cn2cc(C(=O)C3CC3)c3ccccc32)c(C)c1	-13.1	14.6%	-8.7%	-5.8%	?
CC(C)(C)c1ccccc1OCCCCCNCCO	-33.0	7.94µM*	nt	nt	-22.6%
COc1cc2c(cc1NC(=O)C(C)OC(=O)C1CC(=O)N(Cc3ccco3)C1)oc1ccccc12 (stereo unspecified)	172.2	14.1µM*	-27.9%	-4.0%[1.46 µM]	0.0%
CCSc1nnc(NC(=O)c2ccccn2)s1	9.9	?	?	22.4µM*	0.0%
Cc1ccc(-n2ncc3c(SCc4ccccn4)ncnc32)c(C)c1	-101.4*	?	5.1%	5.01µM*	?
COC(=O)c1c(-c2ccc(OC)cc2)oc2ccccc12	-6.2	?	-11.5%	i	-7.2%
COc1ccc(C(CCN2CCCCC2)c2c(OC)cc(OC)c3c(-c4ccccc4)cc(=O)oc23)cc1 (stereo unspecified)	1.7	2.82µM*	14.1µM*	-27.3%	18.3%
COc1ccc(-c2noc(CSc3nnc(-c4ccc(Cl)cc4)n3C)n2)cc1OC	-13.1	nt	-7.3%	-14.0%	-2.8%
NC(N)=N/N=C/c1ccc(N(c2ccccc2)c2ccccc2)cc1	-97.5*	?	10µM*	?	31.6µM*
CC(=O)Nc1nc(-c2ccc3c(c2)CCN3C(=O)C2CC2)c(C)s1	-97.9*	-28.6%	-17.5%	-16.4%	52.1%
COC(=O)C[C@@H]1C[C@H]2c3cc(NC(=O)Nc4ccccc4F)ccc3O[C@H]2[C@@H](CO)O1	10.4	nt	nt	nt	nt
O=c1c2ccccc2c(/C=N/c2ncn[nH]2)c(O)n1Cc1ccccc1	-82.4*!	?	?	?	-4.0%
Cn1cc(/C=N/n2cnc3scc(-c4ccccc4)c3c2=O)c2ccccc21	-17.3	6.31µM*	?	?	-17.1%
CSc1ccc(CCNC(=O)Cn2nc(C)n3c(cc4sccc43)c2=O)cc1	-14.8	nt	-4.6%	-0.4%	0.0%
SMILES	HCMV inh	HCV inhibitor	VACV Venus inh	Vaccinia mCherry	FMDV inh
CN(C)CCCN1c2ccccc2Sc2ccc3ccccc3c21	17.0	?	?	10µM*	?
CCCCCCN1C=CC(=C2C(=O)c3ccccc3C2=O)C=C1	-66.4*	2.7%	nt	nt	-74.3%
Cc1cccc(C)c1OCc1cc(C(=O)NC2CCC2)no1	-13.1	?	nt	nt	33.8%
O=C(CSc1ncnc2nc[nH]c12)N1CCN(c2ccc(Cl)cc2)CC1	-69.1*	?	nt	nt	?
Oc1ccc(Cl)cc1/C=C/c1ccc2cccc(O)c2n1	1.5	?	1.9%	?	28.3%
O=C(O)CSc1ncnc2nc[nH]c12	-1.8	16.1%	nt	nt	8.3%
C=C1C(=O)OC2CC(C)C3C=CC(=O)C3(C)C(O)C12 (stereo unspecified)	nt	2.51µM*	6.31µM*	?	8.91µM*
CCC1CCCCN1CCCNC(=O)c1cn(CC)c2ccc(S(=O)(=O)N3CCc4ccccc4C3)cc2c1=O (stereo unspecified)	-39.5	12.6µM*	-19.9%	i	0.0%
CCCc1c(CC)c(=N)c2ccccc2n1C	-86.7*	-4.4%	-23.3%	-22.1%	?
CCc1ccc(S(=O)(=O)Nc2ccc3[nH]c(=O)sc3c2)cc1	40.1	nt	-13.5%[7.34 µM]	-8.4%[7.34 µM]	26.3%
COc1cc(OC)cc(C(=O)NCCCCCCNC(=O)c2cc(OC)cc(OC)c2)c1	14.7	7.08µM*	-27.6%	-19.3%	-25.5%
CCNC(=S)N1CCNC(=O)C1CC(=O)OC (stereo unspecified)	-72.5*	-1.0%	-19.2%	-9.6%	?
Fc1ccc(-c2noc3ncnc(NCC4CCN(Cc5ccc(Cl)cc5)CC4)c23)cc1	-65.3*	nt	-15.7%	-20.6%	-0.6%
COc1ccc(CCNC(=O)c2ccc(N(C)S(=O)(=O)c3ccc(C)cc3)cc2)cc1OC	-22.2	10µM*	nt	nt	?
CCn1cc(C(=O)NC(C)C23CC4CC(CC(C4)C2)C3)cn1 (stereo unspecified)	-0.3	-2.6%	-14.9%	-17.0%	-29.8%
Cc1ccc(Nc2ncnc3c2cnn3-c2ccccc2)c(C)c1	6.7	nt	3.0%	-10.4%	37.4%
Cc1ccc(N2CC(NC(=O)c3ccco3)CC2=O)cc1 (stereo unspecified)	-21.2	nt	-1.7%[7.34 µM]	6.2%[7.34 µM]	-16.9%
CC1C(=O)N(Cc2ccc(F)cc2)c2ccccc2N1C(=O)c1c(F)cccc1F (stereo unspecified)	-72.9*	?	nt	nt	22.4µM*
COc1ccc(-c2csc3ncnc(N4CCN(S(=O)(=O)c5ccc(C)cc5)CC4)c23)cc1	-39.2	11.2µM*	-15.3%	?	-23.0%
Cn1c(/C=N/Nc2nc3ccccc3[nH]2)nc2ccccc21	-83.0*	?	-11.5%	?	-23.4%
COc1ccc(CNC(=O)C2CCCN(Cc3nc(-c4cccc(C)c4)oc3C)C2)cc1 (stereo unspecified)	0.4	?	nt	nt	25.1µM*
COc1cccc(CNc2nc3cc(-c4ccc(F)cc4)sc3c(=O)n2C)c1OC	-71.4*	nt	-12.0%	7.3%	-19.5%
CCOc1nc(-c2ccccc2)ccc1-c1noc(COC)n1	100.7	10µM*	nt	nt	-11.0%
CCCOCc1cc(CN2CCN(c3ccccc3OC)CC2)c(O)c2ncccc12	-99.7*	nt	?	?	-25.9%
Cc1ccc(NC(=O)C2CCCN(c3ncnc4c3nc3n4CCCCC3)C2)c(Br)c1 (stereo unspecified)	0.7	nt	0.5%	-8.2%	?
c1ccc(-c2cc(-c3ccc(N4CCOCC4)cc3)nc3ccccc23)cc1	13.2	-10.5%	-16.2%	-22.4%	16.1%
CC(C)(O)/C=C/C(=O)C(C)(O)C1C(O)CC2(C)C3CC=C4C(C=C(O)C(=O)C4(C)C)C3(C)C(=O)CC12C (stereo unspecified)	-96.9*	?	28.2µM*	7.94µM*	-4.8%
COc1ccc(CCN(Cc2cc3cc(C)ccc3[nH]c2=O)C(C)=O)cc1OC	-25.3	-2.7%	nt	nt	0.8%
